The text below walks through data of PubChem BioAssay (NCI).

Compounds without any hit were thinned out: in the full panel of roughly 83,000, 20% have a hit.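 Plates (96-well) were seeded with cells, treated with compound at one concentration, and incubated for 48 hours before percent growth was determined.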 A number with no mark means an inactive call. Active and inactive are the calls of the source. The calls were made as follows: active = growth percent below 10; inactive = the rest.

In the assay the test system is HS 578T breast. Briefly: NCI-60 one-dose screen, 48 h (100 = growth as untreated, 0 = no growth, -100 = all killed). Particulars: 10 µM.
For the compound `O=C(CS(=O)(=O)c1oc(-c2ccc(Cl)cc2)nc1S(=O)(=O)c1ccc(Cl)cc1)N1CCOCC1`, the growth is 76%.
The same measure for `CN1CCN(c2ccc(Nc3nc(NCCCNC(=O)c4ccc(Cl)cc4)c4sccc4n3)cc2)CC1`: 78.8%.
The same measure for `CN1CCN(c2ccc(Nc3nc(NCCNC(=O)c4ccc(C(F)(F)F)cc4)c4sccc4n3)cc2)CC1`: -8.08% (active).
The same measure for `O=C(NCCCCC(c1ccc(F)cc1)c1ccc(F)cc1)NCCCc1cccnc1`: 56.4%.
Regarding `O=C(c1ccc(Cl)cc1)C1[C@H](c2ccc(Br)cc2)[C@@H](c2ccccc2)NC12C(=O)Nc1ccc(Br)cc12` (stereo partly drawn), the growth is -16.6% (active).
With `COc1ccc2[nH]c(O)c(N=NC(=O)COc3ccc(NC(=O)Nc4ccc(Cl)cc4)cc3)c2c1`, the growth was 22.8%.
In the case of `CONC[C@]1(C)C=C2C(=O)[C@](C)(O)C3(CC3)C(C)=C2[C@H]1O` it was -12.4% (active).
Regarding `COC[C@@H](CC(C)C)N=C1NC(=O)/C(=C/c2ccc3ncoc3c2)N1`, the growth is 25.9%.
On to `O=C(c1ccc(Cl)cc1)C1[C@H](c2ccccc2Br)[C@@H](c2ccccc2)NC12C(=O)Nc1ccccc12` (stereo partly drawn), for which the growth was 18%.
The same measure for `Cc1ccc(NCC(=O)Nn2c(COc3ccccc3)nc3ccccc3c2=O)cc1`: 66.1%; for `CO[C@@H]1CSSC1Cn1nc(-c2ccc(Oc3ccccc3)cc2)c2c(N)ncnc21` (stereo partly drawn): 61.6%; for `COc1cc(Cn2c(C(F)(F)F)cc3c(Cl)ncnc32)ccn1`: 11.2%.
In the case of `COc1ccc(/C(C)=N/N=C2C(=O)N(C)c3ccc(Br)cc32)cc1S(N)(=O)=O` it was 39.7%.
